Data: PubChem BioAssay AID651815 (National Center for Advancing Translational Sciences (NCATS), 2012)
Screen size: about 2,100 compounds; about 1,100 (52%) were called active. Another 29% or so got no clear call; they are omitted. Calls come from the whole dose curve; as a rule, active = well fitted inhibition curve with a large enough effect; inconclusive = small, poorly fitted or top-dose-only effect; inactive = no such curve, though single readings can be large or run the other way. So high a share suggests a set chosen from earlier hits. The list shows a part of the results.

target: DNA dC->dU-editing enzyme APOBEC-3F (Homo sapiens) (UniProt Q8IUX4); assay: qHTS for inhibitors of Vif-A3F interactions: Cherry picks counterscreen; details: HeLa A3F-eYFP/Vif cells, eYFP fluorescence, 24 h; series mostly up to 46.1 µM; activity, negative = inhibitor: at the top concentration; note: nearly all actives have a fitted effect of over 65% in size
Method in brief: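 HeLa cells stably expressing A3F-eYFP and Vif, cultured overnight, then treated 24 h at 37 degrees C with compounds at several concentrations; yellow fluorescence (488 nm Ex/500-530 nm Em) imaged on Acumen; MG132 positive control.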
% is set by controls: 0 for no effect and ±100 for the full control effect; potency is the fitted concentration of half-maximal effect.

Sequence of DNA dC->dU-editing enzyme APOBEC-3F (Homo sapiens) (Q8IUX4 whole entry, looked up): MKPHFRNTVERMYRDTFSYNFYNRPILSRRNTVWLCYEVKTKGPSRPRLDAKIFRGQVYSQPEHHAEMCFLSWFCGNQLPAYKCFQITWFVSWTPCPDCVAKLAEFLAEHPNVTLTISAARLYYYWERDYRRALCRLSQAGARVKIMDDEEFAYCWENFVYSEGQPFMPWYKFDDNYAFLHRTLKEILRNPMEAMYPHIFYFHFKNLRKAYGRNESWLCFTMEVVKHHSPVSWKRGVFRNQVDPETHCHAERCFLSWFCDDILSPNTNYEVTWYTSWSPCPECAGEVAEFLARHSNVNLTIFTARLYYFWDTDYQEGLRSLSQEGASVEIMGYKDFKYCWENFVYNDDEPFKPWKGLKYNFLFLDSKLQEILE

Structure (SMILES) | Potency | activity, negative = inhibitor
CCN(CC(=O)NCc1ccc(F)cc1)C(=O)/C=C/c1ccc(OC)c(S(=O)(=O)NC(C)C)c1 | 4.98 µM (active) | 
Fc1ccc2nc3[nH]c4ccccc4c3nc2c1 | 0.886 µM (active) | 
Cc1ccc2nc(/C(C#N)=C/c3ccc(-c4ccc(C(=O)OC(C)C)cc4)o3)[nH]c2c1 | 8.2 µM (active) | 
Cc1ccc(NC(=O)/C=C/c2ccc([N+](=O)[O-])s2)c(C)c1 | 18.4 µM (active) | 
Cc1nnc(NC(=O)CSc2nc(C(C)C)nc3ccccc23)s1 | 8.86 µM (active) | 
COc1cccc(C2=CC(c3cccs3)n3nnnc3N2)c1 (centres undefined) | 5.59 µM (active) | 
CCOc1cc(C)nc(NCc2ccccc2)n1 |  | -25.2% [at 36.9 µM] (inactive)
Nc1c(C(=O)N/N=C/c2ccc(F)cc2)oc2nc(-c3ccccc3)cc(-c3ccco3)c12 | 14 µM (active) | 
O=C(N/N=C/c1ccco1)c1cc(-c2ccncc2)nc2ccccc12 | 6.27 µM (active) | 
O=[N+]([O-])c1cc(O)c2ncccc2c1 |  | -1.6% [at 36.9 µM] (inactive)
CN1CCCc2cc(/C=C/c3ccnc4ccccc34)ccc21 | 2.59 µM (active) | 
O=C(Nc1nc(NC(=O)c2ccco2)n(-c2ccccc2)n1)c1ccccc1 |  | 2.57% [at 36.9 µM] (inactive)
CCCSc1ncc(Cl)c(C(=O)Nc2sc3c(c2C(N)=O)CCCC3)n1 | 18.4 µM (active) | 
COc1ccccc1OCC(=O)NNC(=O)Nc1ccc(Cl)cc1 | 15.8 µM (active) | 
O=C1c2cccc3c(N4CCCCC4)ccc(c23)C(=O)N1c1cccc(O)c1 | 3.66 µM (active) | 
O=[N+]([O-])c1ccccc1C1Nc2cccc3cccc(c23)N1 |  | 9.7% (inactive)
COc1ccc(C)cc1Nc1c2c(nc3ccccc13)CCC2 | 1.98 µM (active) | 
Cc1cc(/C=C2\NC(=S)N(C)C2=O)ccc1N1CCCC1 | 2.5 µM (active) | 
c1ccc(-c2cnn3c(-c4ccccc4)c(-c4ccccc4)nc3n2)cc1 | 0.461 µM (active) | 
C/C(CC(=O)NCc1ccc(Cl)cc1)=N\NC(=O)COc1ccc(C)cc1Br | 15.8 µM (active) | 

Structure (SMILES) | Potency | activity, negative = inhibitor
COc1ccc(C)c(Cn2c(-c3nonc3N)nc3ccccc32)c1 | 1.58 µM (active) | 
CC(=O)Nc1cccc(-c2ccnc3c2CC(C)(C(=O)NCc2ccccc2)O3)c1 (centres undefined) | 2.8 µM (active) | 
Cc1cc(NC(=O)CSc2nc(-c3cccs3)nc3ccccc23)no1 | 0.994 µM (active) | 
N#CC1=C(N)Oc2cc(N)ccc2C1c1ccccc1F (centres undefined) | 4.98 µM (active) | 
CC(C)CN(CC(C)C)c1ccc(/C=C/c2ccnc3ccccc23)cc1 | 20.6 µM (active) | 
CSCC[C@H](NC(=O)[C@H](Cc1ccccc1)n1c(=O)[nH]c2ccccc2c1=O)C(=O)N1CCC[C@@H]1C(=O)O |  | -11.6% [at 36.9 µM] (inactive)
O=C1COc2ccc(C(=O)CSc3nc4ccccc4c(=O)n3-c3ccc(Cl)c(Cl)c3)cc2N1 | 23.1 µM (active) | 
CN(C)c1ccc(/C=C/C=C/c2ccnc3ccccc23)cc1 | 3.66 µM (active) | 
Cn1cc(/C=C2\SC(=O)N(c3ccccc3)C2=O)c2ccccc21 | 16.4 µM (active) | 
O=C(Cc1ccccc1)N/N=C/c1ccc(-c2ccc([N+](=O)[O-])cc2)o1 | 15.8 µM (active) | 
C=C(C(=O)c1ccccc1)C(C)C(=C)C(=O)c1ccccc1 | 3.53 µM (active) | 
CC(=O)Nc1ccc(-c2ccnc3c2CC(C(=O)Nc2cccc(N(C)C)c2)O3)cc1 (centres undefined) | 12.5 µM (active) | 
O=C(c1[nH]c(C(F)(F)F)nc1-c1ccccc1)N1CCN(c2cccc(C(F)(F)F)n2)CC1 | 2.8 µM (active) | 
CC(=O)Nc1ccc(S(=O)(=O)N2c3ccccc3C(C)=CC2(C)C)cc1 | 2.23 µM (active) | 
CCOc1cc(N(CC)CC)ccc1/C=C(/C#N)c1nc2ccccc2[nH]1 |  | 47.3% (inactive)
N#C/C(=C/c1ccc(N2CCCCCC2)o1)c1ccc(Cl)cc1 | 3.66 µM (active) | 
CCCC1=[N+](CC(=O)c2ccc(Br)cc2)CCn2cccc21 |  | -9.63% (inactive)
Cc1cc(C)n(-c2nnc3n2N=C(c2c[nH]c4ccccc24)CS3)n1 | 12.5 µM (active) | 
N#CC1=C(N)Oc2cc(N)ccc2C1C1CC=CCC1 (centres undefined) | 5.59 µM (active) | 
CC(C)c1ccc(C(=O)NCCCNC(=O)c2cnccn2)cc1 |  | 1.23% [at 36.9 µM] (inactive)

Structure (SMILES) | Potency | activity, negative = inhibitor
CCCCn1c(N)c(N(CC(C)C)C(=O)Cc2ccc(S(=O)(=O)N3CCOCC3)s2)c(=O)[nH]c1=O | 16.4 µM (active) | 
Cc1cc(C)n(-c2nc3c(c(=O)[nH]c(=O)n3C)n2CC(O)COc2ccc(Cl)cc2Cl)n1 (centres undefined) | 2.23 µM (active) | 
COc1cc(CCC(=O)Nc2nnc(C)s2)cc(OC)c1OC | 4.44 µM (active) | 
COC(=O)c1sc(N)c(C(=O)OC)c1COC(=O)c1c(C)noc1C | 4.44 µM (active) | 
C(=C\c1c[nH]c2ccccc12)/c1ccc2ccccc2n1 | 18.4 µM (active) | 
CN1C(=S)N(c2cccnc2)C(=O)/C1=C\c1ccc(N(C)C)cc1 | 9.94 µM (active) | 
O=C(NC1C/C(=N/O)c2cc3c(cc21)OCO3)C(F)(F)F (centres undefined) |  | 11.8% (inactive)
CC(=O)Oc1ccc(N2C(=O)c3cccc4c([N+](=O)[O-])ccc(c34)C2=O)cc1 |  | 22.2% (inactive)
CC1(C(=O)NCc2ccccc2)Cc2c(-c3cccc(C(N)=O)c3)ccnc2O1 (centres undefined) | 7.04 µM (active) | 
Cc1ccc(CNc2nc3ccc(Cl)cc3n3nnnc23)cc1 | 11.6 µM (active) | 
CCC(C)Sc1cccc(-c2nc3cc(C)ccn3c2NC2CCCCC2)c1 (centres undefined) |  | -9.38% (inactive)
CCOc1ccccc1C1NC(=O)c2ccccc2N1 (centres undefined) | 3.53 µM (active) | 
Cc1ccc(C(=O)c2cc([N+](=O)[O-])ccc2N2CCN(C)CC2)cc1 | 4.98 µM (active) | 
CCS(=O)(=O)N1N=C(c2cccc(NS(C)(=O)=O)c2)CC1c1ccc(C)cc1 (centres undefined) | 18.4 µM (active) | 
O=c1[nH]c(-c2cccnc2)nc2sc(-c3ccccc3)cc12 | 4.44 µM (active) | 
Cc1nonc1NC(=O)CSc1nc2c(C)cccc2cc1C#N | 16.4 µM (active) | 
CCn1c2ccccc2c2cc(NC(=O)CNCc3ccccc3OC)ccc21 | 4.98 µM (active) | 
COc1ccc(-n2c(O)c(/C=N/NS(=O)(=O)c3ccc(C)cc3)c3ccccc3c2=O)cc1OC | 18.4 µM (active) | 
N#CC1=C(N)Oc2cc(N)ccc2C1c1ccc(F)cc1F (centres undefined) | 20.6 µM (active) | 
